# An excerpt weighted towards active compounds, which were near 21% of everything screened.
# CHX counter: counter-screen hit for Shiga toxin inhibitors, cycloheximide; cell reporter, cycloheximide protein synthesis inhibition counterscreen; max response, %; actives 12% (n = 300,000); AID 2314; in the data active = max response mostly above about 13%, no sharp cut-off; inactive = mostly below about 14%; also: read at 38.3 µM for the half of the compounds with a filed dose; 0% is about no effect
# Shiga toxin inh: blocks Shiga toxin action in Vero cells; Vero cells, Shiga toxin protein synthesis inhibition reporter; AID 2315; inhibition, % at 38.7 µM; actives 9.2% (n = 290,000); in the data active = inhibition mostly above about 28%, no sharp cut-off; inactive = mostly below about 43%; also: 0% is about no effect
# Pf growth 48h: P. falciparum growth inhibition at 48 hours (one generation); P. falciparum luciferase growth in erythrocytes, 48 h; Potency, µM (doses to about 28.7 µM), without a hit: top-dose activity change, negative = inhibition, most hits filed as inhibitors; actives 5.9% (n = 310,000); AID 504832; also: potency is read from the fitted curve at half-maximal effect; % is scaled to controls: 0 for no effect and ±100 for the full control effect
#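 Luciferase-expressing parasites in RBCs, 2% Hct / 0.1% parasitemia final; RPMI 1640 + 0.5% Albumax; 37 C, 5% CO2, one generation; luminescence read-out, lower signal = inhibition.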
# Pf growth 96h: P. falciparum growth inhibition at 96 hours | Potency, µM (series often up to 28.7 µM), without a hit: at the top dose activity change, negative = inhibition, most hits filed as inhibitors | actives 6.9% (n = 320,000) | P. falciparum luciferase reporter growth, 96 h; also: potency is read from the fitted curve at half-maximal effect; % is scaled to controls: 0 for no effect and ±100 for the full control effect
#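 P. falciparum expressing integrated firefly luciferase grown in erythrocytes (2% hematocrit, 0.05% parasitemia final) with compounds for 96 hours at 37 C, 5% CO2. Growth inhibition read as loss of luminescence after adding luciferase detection reagent.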
# Active calls of the source: *; ? = inconclusive; . = no result given; + = active, no number; [ ] = another dose, or the depositor's remark. Unless noted, calls follow the shape of the dose curve; as a rule, active = well fitted inhibition curve with a large enough effect; inconclusive = small, poorly fitted or top-dose-only effect, or another doubt; inactive = no such curve, though single readings can be large or run the other way.
SMILES,CHX counter,Shiga toxin inh,Pf growth 48h,Pf growth 96h
COc1ccc(/C=C/c2cc(C(F)(F)F)on2)cc1,40*,64*,49%,51%
O=C(COC(=O)c1cnccn1)NCc1ccc2c(c1)OCO2,-3,-13,9%,-5%
NC(=O)/C(=C\c1ccccc1)NC(=O)c1ccc(NC(=O)c2ccccc2)cc1,-3,44,9%,14%
CC(C)(C)OC(=O)N1CCC[C@H]1C(=O)N/N=C/c1ccc2ncccc2c1,9,22,?,12µM*
COc1cccc(/C=N/Nc2snc(SC)c2C#N)c1O,72*,69*,148%,0%
O=C(CCCCC(=O)NC1CCCC1)NC1CCCC1,-3,6,10%,-28%
O=C1CC(Sc2nnc(-c3ccccc3O)o2)C(=O)N1c1ccccc1 (stereo unspecified),2,51,17%,56%
Cc1ccc(C(=O)NCc2ccc3c(c2)OCO3)cc1Cl,18*,40,15%,?
CCCn1c(N)cc(=O)n(C)c1=O,1,-8,6%,10%
O=c1c2c(ncn2C2CCCC2)n(Cc2ccccc2)c(=O)n1CCOc1ccccc1,6,16,17µM*,?
Cc1cccc(NC(=O)c2c(C)nn(-c3ccccc3)c2Cl)c1,47*,113*,5%,5%
CCC(=O)Nc1ccc(C(=O)NNC(=O)c2cccs2)cc1,0,19,7%,0%
Cc1ccc(-c2nc(C#N)c(NCCc3ccccn3)o2)cc1,17*,36,.,30%
COc1ccccc1OCC#CCn1ccnc1,-5,4,-6%,2%
O=C(COc1ccc(Cl)cc1Cl)Nc1c(-c2cccs2)nc2ccccn12,13*,30,44%,71%
CC(C)(C)C(=O)Nc1ccc(Sc2ccc([N+](=O)[O-])cc2)cc1,2,-1,?,2.3µM*
Cc1ccc(-c2noc(C3CCCN(C(=O)c4ccccc4)C3)n2)o1 (stereo unspecified),41*,59*,166%,-1%[5.75 µM]
COc1cccc(CNC(=O)c2ccc(CS(=O)c3ccccc3)o2)c1 (stereo unspecified),0,12,18%,?
O=c1nc2sc3ccccc3n2c(=O)n1-c1ccc(Cl)cc1,29*,22,?,0%
Cc1nc2ccccc2c(=O)n1/N=C/c1ccc([N+](=O)[O-])o1,34*,56*,13µM*,5.9µM*
CCOc1cccc(C(=O)N/N=C/c2coc3ccccc3c2=O)c1,15,-8,72%,?
Clc1cccc(CNc2nnnn2-c2ccccc2)c1,-5,-9,?,15µM*
CN(CC(=O)Nc1ccc(F)c(F)c1F)C(=O)c1ccc2c(c1)OCCO2,.,.,33%,20%
COc1cc(C(=O)N2CCN(S(=O)(=O)c3ccc(F)cc3)CC2)cc(OC)c1OC,-6,-5,.,-27%
Cc1ccc(S(=O)(=O)n2ccc(-c3cccc(OCc4c(F)cccc4Cl)c3)n2)cc1,-2,33,3.7µM*,0.74µM*
SMILES,CHX counter,Shiga toxin inh,Pf growth 48h,Pf growth 96h
Cc1nn(Cc2ccccc2Cl)c(C)c1NC(=O)c1noc2c1CCCCC2,21*,4,37%,-22%
COc1ccccc1CCNCc1ccc(OC)c(OCc2ccccc2)c1,-3,-10,0%,0%
O=C(Nc1c(-c2ccccc2)nc2ncccn12)c1cc2ccccc2oc1=O,36*,-18,5%,6%
CC(C)(C)c1ccc(SCCc2cccnc2)cc1,44*,110*,224%,117%
Oc1ccc(Nc2nc(-c3ccc(Cl)cc3)cs2)cc1,47*,110*,.,.
COc1cc(C(=O)Nc2ccccn2)cc(OC)c1OC,-4,-5,4%,11%[5.75 µM]
COc1cc2c(cc1OC)CN(C(=O)C1CCN(S(=O)(=O)c3ccccc3F)CC1)CC2,-10,-4,-19%,?
CC(C)(C)OC(=O)NC(Cc1ccccc1)C(=O)NC1COC2CC(n3ccc(=O)[nH]c3=O)OC12 (stereo unspecified),-5,6,.,.
O=C(NCc1cccs1)c1cnc(Cl)c(Cl)c1,30*,45*,10%,9%
O=C(O)CN1C(=O)C(=O)N(Cc2ccc(Cl)cc2Cl)C1=O,1,-4,.,24%
COCCCNC(=O)CN(c1cc(Cl)ccc1OC)S(C)(=O)=O,-4,28,7%,2%
Cc1nn(CC(=O)c2cccc(Cl)c2)c(C)c1[N+](=O)[O-],24*,23,-17%,-4%
Cc1nn(CCCC(=O)NCc2ccccc2)c(=O)c2nccn12,-4,-1,9%,1µM*
CC(C)(C)C(=O)Nc1nc2c(s1)COc1ccccc1-2,19*,46*,?,?
Cc1nc(NC(=O)C2CC3CCCC(C2)C3=O)sc1C (stereo unspecified),47*,+,76%,206%
O=[N+]([O-])c1ccc(Nc2nc(NC3CCCCC3)nc(N3CCCC3)n2)cc1,12,35,?,?
Cn1c(=O)c2ccccc2n(Cc2cccc(F)c2)c1=O,-2,-10,5%,?
Cc1cccc2c1-c1sc(C(=O)Nc3cccc([N+](=O)[O-])c3C)cc1CO2,0,6,-5%,0.74µM*
COc1ccc(C2(C(=O)NCCCN3CCOCC3)CCOCC2)cc1,-7,-17,24%,24%
c1ccc(SCCc2ccncc2)cc1,20*,15,41%,30%
O=C(NCCc1ccccc1)c1ccc(Cl)cc1[N+](=O)[O-],27*,67*,72%,106%
Cc1ccc(C(=O)N2CCN3C(=O)c4ccccc4C23c2ccccc2)cc1 (stereo unspecified),-5,-9,?,?
Cc1ccc(C(=O)N2CC(=O)Nc3ccc(F)cc3C2c2ccc(F)cc2)cc1[N+](=O)[O-] (stereo unspecified),10,10,?,0%
NC(=O)CSc1nnc(COc2cccc3ccccc23)o1,1,-4,3%,12µM*
COC(=O)C1=CN(Cc2ccc(C)cc2)C=C(C(=O)OC)C1c1ccc(F)c(F)c1,-2,-1,6.6µM*,15%
SMILES,CHX counter,Shiga toxin inh,Pf growth 48h,Pf growth 96h
Cc1cc(C)nc(SCc2cn3c(C)cccc3n2)n1,-3,-3,-1%,-9%
COCCn1c(SCC(=O)N2CCCCC2)nc2c(c1=O)SC(C)C2 (stereo unspecified),-1,-2,?,?
CC/C(=N\NC(=O)c1ccoc1C)c1ccc(C)o1,82*,149*,156%,25%
CSc1nnc(-c2cccs2)n1C,0,-6,12%,47%
CC1CCN(C2(O)C(=O)Nc3ccc(Br)cc32)CC1 (stereo unspecified),-4,-6,-21%,?
CCCc1cc(=O)[nH]c(SCC(=O)NCc2ccc3c(c2)OCO3)n1,-4,7,4%,12µM*

# Screening results: PubChem, National Center for Advancing Translational Sciences (NCATS)
